# In PubChem BioAssay (EPA / NIEHS):
# Activity calls are given as the source filed them. The calls were made as follows: active = hit-call score of the fitted dose curve at least 0.9, where 1 is the maximum; inactive = score below 0.9.
# Tests used:
# Conditions in all cases: mRNA level, 48 h; actives raise or lower the signal
# [1] = read-out: Cytochrome P450 (CYP2B6), CYP2B6 (gene 1555); experiment: LTEA_HepaRG_CYP2B6: Life Technologies and Expression Analysis (LTEA) Assay for Cytochrome P450 (CYP2B6) using HepaRG (AID 2283481)
# How it was run: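 HepaRG cells plated 48 h, switched to serum-free induction medium, then dosed 48 h (8 points, half-log from 100 uM, 0.5% DMSO). RNA isolated; CYP2B6 expression measured by qRT-PCR; gain or loss fitted relative to DMSO.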
# [2] = read-out: Cytochrome P450 2C19 (Homo sapiens) (UniProt P33261); experiment: LTEA_HepaRG_CYP2C19: Life Technologies and Expression Analysis (LTEA) Assay for CYP2C19 using HepaRG (AID 2283482)
# How it was run: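 Transcript levels of CYP2C19 were quantified by qRT-PCR after HepaRG cells were treated for 48 hours with test chemicals up to 100 uM (eight half-log concentrations, 0.5% DMSO vehicle). Gain or loss of signal was fitted relative to DMSO.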
# CYP2C8 (gene 1558) = experiment: LTEA_HepaRG_CYP2C8: Life Technologies and Expression Analysis (LTEA) Assay for CYP2C8 using HepaRG (AID 2283483)
# How it was run: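 This is a transcriptional endpoint in HepaRG cultures: 48 h exposure, highest concentration 100 uM. CYP2C8 mRNA is quantified by TaqMan qRT-PCR.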
# CYP2C9 (gene 1559) = experiment: LTEA_HepaRG_CYP2C9: Life Technologies and Expression Analysis (LTEA) Assay for CYP2C9 using HepaRG (AID 2283484)
# How it was run: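 Eight-point concentration-response (highest 100 uM, half-log dilutions) in HepaRG cells for 48 h; CYP2C9 expression by qRT-PCR normalized to ACTB, GAPDH, POLR2A. Bidirectional fit, DMSO baseline.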
# CYP2E1 (gene 1571) = experiment: LTEA_HepaRG_CYP2E1: Life Technologies and Expression Analysis (LTEA) Assay for CYP2E1 using HepaRG (AID 2283485)
# How it was run: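 Readout is qRT-PCR of CYP2E1 mRNA, normalized to three housekeeping genes and fitted bidirectionally against 0.5% DMSO. HepaRG cells were dosed 48 h at eight concentrations, highest 100 uM with half-log dilutions.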
# CYP4A11 (gene 1579) = experiment: LTEA_HepaRG_CYP4A11: Life Technologies and Expression Analysis (LTEA) Assay for CYP4A11 using HepaRG (AID 2283486)
# How it was run: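 HepaRG, 48 h chem exposure, 8 conc (100 uM top, half-log), 0.5% DMSO vehicle; qRT-PCR readout, housekeeping-gene normalized; bidirectional curve fit vs DMSO baseline.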
# [3] = read-out: Cytochrome P450 3A4 (Homo sapiens) (UniProt P08684); experiment: LTEA_HepaRG_CYP3A4: Life Technologies and Expression Analysis (LTEA) Assay for CYP3A4 using HepaRG (AID 2283487)
# How it was run: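 Differentiated HepaRG cells, plated 48 h, then dosed 48 h in serum-free induction medium with 0.5% DMSO, 8 half-log concentrations up to 100 uM, duplicate. CYP3A4 mRNA by qRT-PCR, normalized to ACTB/GAPDH/POLR2A; bidirectional fit versus DMSO.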
# [4] = read-out: DNA damage-inducible transcript 3 (DDIT3), DDIT3 (gene 1649); experiment: LTEA_HepaRG_DDIT3: Life Technologies and Expression Analysis (LTEA) Assay for DNA damage-inducible transcript 3 (DDIT3) using HepaRG (AID 2283488)
# How it was run: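 Cells are human HepaRG liver cells treated for 48 h with eight half-log concentrations up to 100 uM in 0.5% DMSO. Transcript levels come from qRT-PCR normalized to three housekeeping genes, with activity fitted in both directions relative to vehicle.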
# [5] = read-out: Pro-epidermal growth factor (Homo sapiens) (UniProt P01133); experiment: LTEA_HepaRG_EGF: Life Technologies and Expression Analysis (LTEA) Assay for Epidermal growth factor (EGF) using HepaRG (AID 2283489)
# How it was run: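 HepaRG, 48 h dosing, 100 uM top, half-log x8, 0.5% DMSO. Readout: TaqMan qRT-PCR (Fluidigm array), housekeeping-normalized. Gain or loss of signal fit vs DMSO.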
# [6] = read-out: Early growth response protein 1 (EGR1) transcription factor, EGR1 (gene 1958); experiment: LTEA_HepaRG_EGR1: Life Technologies and Expression Analysis (LTEA) Assay for Early growth response protein 1 (EGR1) transcription factor using HepaRG (AID 2283490)
# How it was run: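 EGR1 expression change in human HepaRG after 48 h chemical exposure, assessed by housekeeping-normalized qRT-PCR; concentration-response up to 100 uM, fitted in both directions against DMSO controls.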
# [7] = read-out: Ezrin (EZR), EZR (gene 7430); experiment: LTEA_HepaRG_EZR: Life Technologies and Expression Analysis (LTEA) Assay for Ezrin (EZR) using HepaRG (AID 2283491)
# How it was run: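 EZR transcript levels came from Fluidigm qRT-PCR and were normalized to three housekeeping genes after 48 h chemical exposure of HepaRG cells. Dosing used an 8-point half-log series with a 100 uM top concentration in 0.5% DMSO, tested in duplicate; both directions were fitted versus vehicle.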
# CYP3A5 (gene 1577) = experiment: LTEA_HepaRG_CYP3A5: Life Technologies and Expression Analysis (LTEA) Assay for CYP3A5 using HepaRG (AID 2283493)
# How it was run: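 Human HepaRG hepatic cells receive 48 h chemical treatment at eight concentrations (half-log steps from 100 uM) in 0.5% DMSO. Expression of CYP3A5 is quantified by Fluidigm qRT-PCR and normalized to three reference genes.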
# [8] = read-out: Cytochrome P450 4A22 (Homo sapiens) (UniProt Q5TCH4); experiment: LTEA_HepaRG_CYP4A22: Life Technologies and Expression Analysis (LTEA) Assay for Cytochrome P450 4A22 (CYP4A22) using HepaRG (AID 2283495)
# How it was run: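 Readout is CYP4A22 transcript induction or loss, quantified by qRT-PCR and normalized to ACTB, GAPDH and POLR2A. Human HepaRG cells receive test chemicals for 48 h at eight half-log concentrations from 100 uM in 0.5% DMSO.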
# [9] = read-out: Cytochrome P450 7A1 (Homo sapiens) (UniProt P22680); experiment: LTEA_HepaRG_CYP7A1: Life Technologies and Expression Analysis (LTEA) Assay for Cytochrome P450 7A1 (CYP7A1) using HepaRG (AID 2283496)
# How it was run: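 HepaRG, 48 h exposure, 8-pt half-log series from 100 uM, 0.5% DMSO vehicle, duplicates. Readout: TaqMan qRT-PCR mRNA vs three housekeeping genes; bidirectional curve fit against DMSO baseline.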
# [10] = read-out: Glutathione S-Transferase (GSTA2), GSTA2 (gene 2939); experiment: LTEA_HepaRG_GSTA2: Life Technologies and Expression Analysis (LTEA) Assay for Glutathione S-Transferase (GSTA2) using HepaRG (AID 2283497)
# How it was run: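 Oxidative-stress marker GSTA2 is quantified by TaqMan qRT-PCR in HepaRG cultures treated 48 h across an eight-point range to 100 uM. Expression is normalized to endogenous controls and compared with 0.5% DMSO vehicle.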
# [11] = read-out: Glutamate-cysteine ligase catalytic (GCLC), GCLC (gene 2729); experiment: LTEA_HepaRG_GCLC: Life Technologies and Expression Analysis (LTEA) Assay for Glutamate-cysteine ligase catalytic (GCLC) using HepaRG (AID 2283498)
# How it was run: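 Oxidative-stress marker GCLC is measured as mRNA change in human HepaRG liver cells after 48 h chemical treatment in 0.5% DMSO, eight concentrations from 100 uM. Activity is fitted bidirectionally against vehicle.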
# [12] = read-out: growth arrest and DNA damage 45 (GADD45G), GADD45G (gene 10912); experiment: LTEA_HepaRG_GADD45G: Life Technologies and Expression Analysis (LTEA) Assay for growth arrest and DNA damage 45 (GADD45G) using HepaRG (AID 2283499)
# How it was run: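 Gain or loss of GADD45G mRNA, quantified by TaqMan qRT-PCR against three housekeeping genes, is fitted in both directions relative to 0.5% DMSO. Human HepaRG cultures receive test chemical for 48 h at up to 100 uM.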
# [13] = read-out: Glutamate-cysteine ligase regulatory (GCLM), GCLM (gene 2730); experiment: LTEA_HepaRG_GCLM: Life Technologies and Expression Analysis (LTEA) Assay for Glutamate-cysteine ligase regulatory (GCLM) using HepaRG (AID 2283500)
# How it was run: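 Endpoint is GCLM transcript level by qRT-PCR, normalized to three housekeeping genes, after 48 h chemical exposure of human HepaRG cells (0.5% DMSO vehicle, top 100 uM, half-log dilutions). Fitting was bidirectional relative to DMSO.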
# [14] = read-out: Cytochrome P450 3A7 (Homo sapiens) (UniProt P24462); experiment: LTEA_HepaRG_CYP3A7: Life Technologies and Expression Analysis (LTEA) Assay for CYP3A7 using HepaRG (AID 2283492)
# How it was run: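 Human HepaRG liver cells, 48 h post-plating, switched to serum-free induction medium and exposed in duplicate for 48 h. Dosing: 100 uM top, half-log dilutions, 8 points, 0.5% DMSO vehicle. Read-out: CYP3A7 mRNA, gain or loss fitted against DMSO baseline.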
# [15] = read-out: Fatty Acid-Binding Protein 1 (FABP1), FABP1 (gene 2168); experiment: LTEA_HepaRG_FABP1: Life Technologies and Expression Analysis (LTEA) Assay for Fatty Acid-Binding Protein 1 (FABP1) using HepaRG (AID 2283494)
# How it was run: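 Values reflect bidirectional concentration-response fitting of FABP1 mRNA change against 0.5% DMSO controls. Human HepaRG cultures received eight half-log doses (top 100 uM) for 48 h; expression quantified by TaqMan qRT-PCR with housekeeping-gene normalization.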
# Cytochrome P450 2C19 (Homo sapiens), sequence (P33261 whole entry, looked up): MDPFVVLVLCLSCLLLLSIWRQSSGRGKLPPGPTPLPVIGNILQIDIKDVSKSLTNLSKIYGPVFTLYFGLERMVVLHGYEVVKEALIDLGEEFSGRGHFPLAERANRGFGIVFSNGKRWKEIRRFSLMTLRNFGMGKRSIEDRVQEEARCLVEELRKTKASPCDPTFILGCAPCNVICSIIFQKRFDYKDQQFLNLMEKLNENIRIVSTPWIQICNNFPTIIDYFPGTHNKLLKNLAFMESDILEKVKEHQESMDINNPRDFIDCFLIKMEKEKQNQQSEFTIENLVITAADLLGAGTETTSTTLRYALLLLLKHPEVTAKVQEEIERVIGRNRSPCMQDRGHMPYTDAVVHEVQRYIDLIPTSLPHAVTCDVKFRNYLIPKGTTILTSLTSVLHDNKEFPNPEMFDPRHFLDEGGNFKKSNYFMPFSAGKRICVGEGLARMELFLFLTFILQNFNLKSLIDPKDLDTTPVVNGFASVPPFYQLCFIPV
# Cytochrome P450 3A4 (Homo sapiens), sequence (P08684 whole entry, looked up): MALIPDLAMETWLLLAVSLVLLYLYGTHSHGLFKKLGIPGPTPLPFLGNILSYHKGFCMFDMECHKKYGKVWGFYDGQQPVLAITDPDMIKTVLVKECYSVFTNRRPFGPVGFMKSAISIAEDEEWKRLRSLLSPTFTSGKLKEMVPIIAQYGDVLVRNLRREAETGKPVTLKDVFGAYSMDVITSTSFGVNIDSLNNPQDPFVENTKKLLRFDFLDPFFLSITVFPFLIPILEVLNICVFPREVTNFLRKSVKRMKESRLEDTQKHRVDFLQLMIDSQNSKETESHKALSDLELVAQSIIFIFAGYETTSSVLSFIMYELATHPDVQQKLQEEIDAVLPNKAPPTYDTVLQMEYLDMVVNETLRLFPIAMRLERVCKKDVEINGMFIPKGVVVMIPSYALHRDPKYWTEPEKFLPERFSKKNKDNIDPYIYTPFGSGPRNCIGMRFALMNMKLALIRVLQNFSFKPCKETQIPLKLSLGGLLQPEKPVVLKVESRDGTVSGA
# Cytochrome P450 3A7 (Homo sapiens), sequence (P24462 whole entry, looked up): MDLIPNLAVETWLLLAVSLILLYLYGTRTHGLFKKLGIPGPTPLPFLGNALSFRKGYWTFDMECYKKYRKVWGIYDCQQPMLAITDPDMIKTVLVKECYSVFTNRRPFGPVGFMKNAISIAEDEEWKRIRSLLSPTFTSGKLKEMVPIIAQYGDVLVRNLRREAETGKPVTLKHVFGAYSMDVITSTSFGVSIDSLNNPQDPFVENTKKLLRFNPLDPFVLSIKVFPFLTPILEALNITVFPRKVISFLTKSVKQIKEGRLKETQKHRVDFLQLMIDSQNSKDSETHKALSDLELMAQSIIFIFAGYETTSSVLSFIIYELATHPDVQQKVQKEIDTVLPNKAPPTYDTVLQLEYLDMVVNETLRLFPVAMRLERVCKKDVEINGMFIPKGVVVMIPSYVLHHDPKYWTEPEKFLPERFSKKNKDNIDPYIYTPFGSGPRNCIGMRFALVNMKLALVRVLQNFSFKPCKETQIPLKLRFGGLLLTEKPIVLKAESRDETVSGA
smiles,measurement,setting,value
Nc1c(Cl)c(Cl)nc(C(=O)O)c1Cl,outcome,[1],inactive
same,outcome,[2],inactive
same,outcome,CYP2C8 (gene 1558),inactive
same,outcome,CYP2C9 (gene 1559),inactive
same,outcome,CYP2E1 (gene 1571),inactive
same,outcome,CYP4A11 (gene 1579),inactive
same,outcome,[3],inactive
same,outcome,[4],inactive
same,outcome,[5],inactive
same,outcome,[6],inactive
same,outcome,[7],inactive
same,outcome,CYP3A5 (gene 1577),inactive
same,outcome,[8],inactive
same,outcome,[9],inactive
same,outcome,[10],inactive
same,outcome,[11],inactive
same,outcome,[12],inactive
same,outcome,[13],inactive
O=C(Nc1ccccc1-c1ccc(Cl)cc1)c1cccnc1Cl,AC50,[1],1.62 µM (active)
same,outcome,[2],inactive
same,outcome,CYP2C8 (gene 1558),inactive
same,outcome,CYP2C9 (gene 1559),inactive
same,AC50,CYP2E1 (gene 1571),52.5 µM (active)
same,outcome,CYP4A11 (gene 1579),inactive
same,outcome,[4],inactive
same,outcome,[5],inactive
same,outcome,[6],inactive
same,outcome,[7],inactive
same,outcome,[14],inactive
same,outcome,CYP3A5 (gene 1577),inactive
same,outcome,[8],inactive
same,AC50,[9],17 µM (active)
same,outcome,[10],inactive
same,outcome,[11],inactive
same,outcome,[12],inactive
same,outcome,[13],inactive
COc1cc(Cl)c(OC)cc1Cl,AC50,[1],1.23 µM (active)
same,outcome,CYP2C8 (gene 1558),inactive
same,outcome,CYP2C9 (gene 1559),inactive
same,outcome,CYP2E1 (gene 1571),inactive
same,outcome,CYP4A11 (gene 1579),inactive
same,outcome,[3],inactive
same,outcome,[4],inactive
same,outcome,[5],inactive
same,outcome,[6],inactive
same,outcome,[7],inactive
same,outcome,CYP3A5 (gene 1577),inactive
same,outcome,[15],inactive
same,outcome,[8],inactive
same,outcome,[9],inactive
same,outcome,[10],inactive
same,outcome,[11],inactive
same,outcome,[12],inactive
same,outcome,[13],inactive
CCOc1nc(C(Cl)(Cl)Cl)ns1,AC50,[1],1.28 µM (active)
same,AC50,[2],14.9 µM (active)
same,AC50,CYP2C8 (gene 1558),1.14 µM (active)
same,outcome,CYP2C9 (gene 1559),inactive
same,outcome,CYP2E1 (gene 1571),inactive
same,AC50,CYP4A11 (gene 1579),1.12 µM (active)
same,outcome,[3],inactive
same,AC50,[4],1.61 µM (active)
same,AC50,[6],1.12 µM (active)
same,outcome,[7],inactive
same,AC50,[14],2.43 µM (active)
same,outcome,CYP3A5 (gene 1577),inactive
same,outcome,[10],inactive
same,AC50,[11],0.939 µM (active)
same,outcome,[12],inactive
same,AC50,[13],1.14 µM (active)
CNC(=O)Oc1cccc2ccccc12,AC50,[1],25.6 µM (active)
same,outcome,[2],inactive
same,outcome,CYP2C8 (gene 1558),inactive
same,outcome,CYP2C9 (gene 1559),inactive
same,outcome,CYP2E1 (gene 1571),inactive
same,outcome,CYP4A11 (gene 1579),inactive
same,outcome,[3],inactive
same,outcome,[4],inactive
same,outcome,[5],inactive
same,outcome,[6],inactive
same,outcome,[7],inactive
same,outcome,CYP3A5 (gene 1577),inactive
same,outcome,[8],inactive
same,outcome,[10],inactive
same,outcome,[11],inactive
same,outcome,[12],inactive
same,outcome,[13],inactive
COCc1cnc(C2=NC(C)(C(C)C)C(=O)N2)c(C(=O)O)c1 (stereo unspecified),outcome,[1],inactive
same,outcome,[2],inactive
same,outcome,CYP2C8 (gene 1558),inactive
same,outcome,CYP2C9 (gene 1559),inactive
same,outcome,CYP2E1 (gene 1571),inactive
same,outcome,CYP4A11 (gene 1579),inactive
same,outcome,[3],inactive
same,outcome,[4],inactive
same,outcome,[5],inactive
same,outcome,[6],inactive
same,outcome,[7],inactive
same,outcome,CYP3A5 (gene 1577),inactive
same,outcome,[8],inactive
same,outcome,[10],inactive
same,outcome,[11],inactive
same,outcome,[12],inactive
same,outcome,[13],inactive
CC1(C)C(C=C(Cl)Cl)C1C(=O)OC(C#N)c1cccc(Oc2ccccc2)c1 (stereo unspecified),AC50,[1],9.35 µM (active)
same,AC50,[2],23.7 µM (active)
same,outcome,CYP2C8 (gene 1558),inactive
same,outcome,CYP2C9 (gene 1559),inactive
same,AC50,CYP2E1 (gene 1571),50.2 µM (active)
same,outcome,CYP4A11 (gene 1579),inactive
same,outcome,[4],inactive
same,outcome,[5],inactive
same,outcome,[6],inactive
same,outcome,[7],inactive
same,outcome,CYP3A5 (gene 1577),inactive
same,outcome,[15],inactive
same,outcome,[8],inactive
same,outcome,[10],inactive
same,outcome,[11],inactive
same,outcome,[12],inactive
same,outcome,[13],inactive
